PubChem BioAssay (NCATS)
Several values for one entry are separate records, joined by “and”; a condition that tells them apart may be missing. Identical values can stand only once. Records with an inconclusive call do not appear. Some structures have more than one record in an assay (separate samples or runs), and their calls can disagree. Activity calls are given as the source filed them. The call rests on the fitted dose curve; in most records, active means well fitted curve in the direction sought with a large enough effect; inconclusive means small, poorly fitted or top-dose-only effect, or another doubt; inactive means no such curve, though single readings can be large; an effect the other way counts as inactive or inconclusive.

Experiments:
[1] = target: Cytochrome P450 3A7 (Homo sapiens) (UniProt P24462); test: Cytochrome P450 family 3 subfamily A member 7 (CYP3A7) small molecule antagonists: luciferase biochemical qHTS assay (AID 1963596); further: on the % scale 0 is the no-effect control and ±100 the full control effect; nearly all actives have a fitted effect of over 40% in size
How it was run: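 In this luminescent screen, enzyme and proluciferin substrate meet test compound for 10 min before NADPH regeneration solution drives a 1 h room-temperature reaction; detection reagent halts turnover and luminescence is read 20 min later.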

[2] = Viability qHTS for spleen associated tyrosine kinase inhibitor (SYKi) naive MV4-11 cells (AID 1963823); further: nearly all actives have a fitted effect of over 40% in size; further: potency means the concentration at half of the fitted maximal effect
How it was run: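 SYKi-naive MV4-11 AML cells, 500 per well, were exposed to library compounds for 72 hr at 37 C, 5% CO2. Viability was then read by CellTiter-Glo luminescence after 10 min at room temperature.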

[3] = Viability qHTS for spleen associated tyrosine kinase inhibitor (SYKi) drug resistant MV4-11 cells (AID 1963824); further: nearly all actives have a fitted effect of over 35% in size; further: potency means the concentration at half of the fitted maximal effect
How it was run: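 CellTiter-Glo luminescence, read 10 min after reagent addition, reports viability after a 72 hr compound exposure. Cells are an MV4-11 line made resistant to SYK inhibition, seeded at 500 per well onto compound-containing plates.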

[4] = Quantitative highthroughput screen to assess conditional lethalithy of NOMO1 cells grown in RPMI1640 with dialyzed fetal bovine serum (RPMI+ds) (AID 1963877); further: nearly all actives have a fitted effect of over 30% in size; further: potency means the concentration at half of the fitted maximal effect;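 on Viability: series mostly up to about 46 µM; 100% = DMSO control wells and 0% = empty wells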
How it was run: (§1)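 Each medium arm—HPLM with 10% dialyzed FBS, or RPMI1640 with 5 mM glucose and 10% untreated or dialyzed FBS—was screened against an 11-point, 3-fold compound titration for 48 h at 37 °C, with CellTiter-Glo luminescence as endpoint.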

[5] = Quantitative highthroughput screen to assess conditional lethalithy of P12 Ichikawa cells grown in Human Plasma-Like Medium with dialyzed fetal bovine serum (HPLM+ds) (AID 1963879); details: Potency: viability; further: nearly all actives have a fitted effect of over 35% in size; further: potency means the concentration at half of the fitted maximal effect; on Viability: series mostly up to about 46 µM
How it was run: as §1

[6] = Quantitative highthroughput screen to assess conditional lethalithy of P12 Ichikawa cells grown in RPMI1640 with dialyzed fetal bovine serum (RPMI+ds) (AID 1963880); details: Potency: P12-Ichikawa viability; further: nearly all actives have a fitted effect of over 35% in size; further: potency means the concentration at half of the fitted maximal effect;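 on Viability: 100% = DMSO wells and 0% = empty wells on each plate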
How it was run: as §1

[7] = Quantitative highthroughput screen to assess conditional lethalithy of P12 Ichikawa cells grown in RPMI1640 with untreated serum (RPMI+s) (AID 1963881); details: Potency: viability; further: nearly all actives have a fitted effect of over 35% in size; further: potency means the concentration at half of the fitted maximal effect;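 on Viability: series mostly up to about 46 µM; 100% = DMSO wells and 0% = empty wells without cells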
How it was run: as §1

[8] = Quantitative highthroughput screen to assess conditional lethalithy of SEM cells grown in Human Plasma-Like Medium with dialyzed fetal bovine serum (HPLM+ds) (AID 1963882); further: nearly all actives have a fitted effect of over 35% in size; further: potency means the concentration at half of the fitted maximal effect; on Viability: series mostly up to about 46 µM
How it was run: as §1

[9] = Quantitative highthroughput screen to assess conditional lethalithy of SEM cells grown in RPMI1640 with unreated serum (RPMI+s) (AID 1963883); further: nearly all actives have a fitted effect of over 35% in size; further: potency means the concentration at half of the fitted maximal effect;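 on Viability: 100% = DMSO wells and 0% = empty wells without cells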
How it was run: as §1

[10] = Quantitative highthroughput screen to assess conditional lethalithy of SEM cells grown in RPMI1640 with dialyzed fetal bovine serum (RPMI+ds) (AID 1963884); further: nearly all actives have a fitted effect of over 35% in size; further: potency means the concentration at half of the fitted maximal effect;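 on Viability: series mostly up to about 46 µM; 100% = DMSO control wells and 0% = empty wells without cells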
How it was run: as §1

[11] = Cellular viability qHTS for adrenocortical cancer (ACC) cell line SW-13 (AID 1963989); details: SW-13 ACC cells viability, CellTiter-Glo, 48 h; activity (max response): stronger effect = lower value; further: nearly all actives have a fitted effect of over 65% in size; further: potency means the concentration at half of the fitted maximal effect;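 on activity (max response): cells grown in serum-free medium with ITS supplement; on the % scale 0 is the no-effect control and ±100 the full control effect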
How it was run: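 48 h treatment, SW-13 in ITS/DMEM serum-free; doses up to 46 uM; readout CellTiter-Glo luminescence; curve fit four-parameter logistic.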

[12] = Cellular viability qHTS for adrenocortical cancer (ACC) cell line NCI-H295R (AID 1963990); further: nearly all actives have a fitted effect of over 60% in size; further: potency means the concentration at half of the fitted maximal effect
How it was run: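 Compound titrations (up to 46 uM final) are applied to NCI-H295R cultures for 48 h at 37C. Viable cell number is estimated by CellTiter-Glo signal, normalised to DMSO and doxorubicin controls.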

[13] = Quantitative highthroughput screen to assess conditional lethalithy of NOMO1 cells grown in Human Plasma-Like Medium with dialyzed fetal bovine serum (HPLM+ds) (AID 1963878); further: nearly all actives have a fitted effect of over 35% in size; further: potency means the concentration at half of the fitted maximal effect;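 on Viability: 100% = DMSO wells and 0% = empty wells on each plate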
How it was run: as §1

[14] = Quantitative highthroughput screen to assess conditional lethalithy of NOMO1 cells grown in RPMI1640 with untreated serum (RPMI+s) (AID 1963876); further: nearly all actives have a fitted effect of over 35% in size; further: potency means the concentration at half of the fitted maximal effect;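 on Viability: 100% = DMSO wells and 0% = empty wells without cells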
How it was run: as §1

Chain of Cytochrome P450 3A7 (Homo sapiens) (P24462 whole entry, looked up): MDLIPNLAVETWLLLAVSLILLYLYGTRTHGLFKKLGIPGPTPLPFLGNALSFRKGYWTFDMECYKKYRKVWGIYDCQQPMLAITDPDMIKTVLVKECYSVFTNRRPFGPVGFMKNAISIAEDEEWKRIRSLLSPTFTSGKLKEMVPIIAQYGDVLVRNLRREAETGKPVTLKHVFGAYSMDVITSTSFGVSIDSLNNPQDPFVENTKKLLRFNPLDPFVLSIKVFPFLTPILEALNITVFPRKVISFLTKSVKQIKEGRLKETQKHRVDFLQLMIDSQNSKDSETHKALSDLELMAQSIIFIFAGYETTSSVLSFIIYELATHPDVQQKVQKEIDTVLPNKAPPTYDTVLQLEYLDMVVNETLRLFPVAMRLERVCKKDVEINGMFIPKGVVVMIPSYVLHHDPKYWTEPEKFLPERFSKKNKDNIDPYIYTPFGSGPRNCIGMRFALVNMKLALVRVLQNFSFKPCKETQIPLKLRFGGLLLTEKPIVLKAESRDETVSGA

CCN1CCCC1CNC(=O)c1cc(S(=O)(=O)CC)c(N)cc1OC (centres undefined)
inactive: Potency [1] | Potency [2] | Potency [3] | Potency [4] | Potency [5] | Potency [6] | Potency [7] | Potency [8] | Potency [9] | Potency [10] | activity (max response) [11] 7.57% and -4.85% | Potency [12]

Nc1nc(Cl)nc2c1ncn2[C@H]1C[C@H](O)[C@@H](CO)O1
inactive: Potency [1] | Potency [12]
active: Potency [2] 93.4 nM | Potency [3] 0.148 µM | Potency [4] 148 nM | Potency [13] 132 nM | Potency [5] 209 nM | Potency [6] 235 nM | Potency [7] 187 nM | Potency [8] 105 nM | Potency [9] 105 nM | Potency [10] 66.2 nM

O=C1NC(O)CCN1[C@@H]1O[C@H](CO)[C@H](O)[C@H]1O (some centres undefined)
inactive: Potency [1] | Potency [2] | Potency [3] | Potency [5] | Potency [6] | Potency [7] | Potency [8] | Potency [9] | Potency [10] | activity (max response) [11] -1.6%
active: Potency [13] 20900 nM

CCn1cc(C(=O)O)c(=O)c2ccc(C)nc21
inactive: Potency [1] | Potency [2] | Potency [3] | Potency [4] | Potency [5] | Potency [6] | Potency [7] | Potency [8] | activity (max response) [11] 13.9% | Potency [12]
active: Potency [10] 5900 nM

Cn1c(NCCN(CCO)CCCc2ccc([N+](=O)[O-])cc2)cc(=O)n(C)c1=O
inactive: Potency [1] | Potency [2] | Potency [3] | Potency [14] | activity (max response) [11] 5.91% and 4.46% | Potency [12]

CN1C(C(=O)Nc2ccccn2)=C(O)c2sccc2S1(=O)=O
inactive: Potency [1] | Potency [3] | Potency [6] | Potency [7] | Potency [8] | Potency [9] | Potency [10] | Potency [12]
750 nM (active) and inactive: Potency [2]

CCn1cc(C(=O)O)c(=O)c2cc(F)c(N3CCNC(C)C3)c(F)c21 (centres undefined)
inactive: Potency [1] | Potency [2] | Potency [3] | Potency [4] | Potency [13] | Potency [5] | Potency [6] | Potency [7] | Potency [8] | Potency [9] | Potency [10] | activity (max response) [11] -4.05% and -10.4% | Potency [12]

COC(=O)Nc1nc2ccc(C(=O)c3cccs3)cc2[nH]1
active: Potency [2] 106 nM | Potency [3] 42.2 nM and 118 nM | Potency [5] 18.7 nM | Potency [7] 29.6 nM | Potency [11] 8.2 nM and 126 nM | Potency [12] 9.2 nM and 158 nM
inactive: Potency [1]

COc1cc2c(c(OC)c1OC)-c1ccc(OC)c(=O)cc1[C@@H](NC(C)=O)CC2
active: Potency [2] 23.7 nM and 18.6 nM | Potency [3] 16.8 nM and 14.8 nM | Potency [11] 25.9 nM and 35.5 nM | Potency [12] 92 nM and 100 nM
inactive: Potency [1] | Potency [14] | Potency [9] | Potency [10]

Nc1c2c(nc3ccccc13)CCCC2
active: Potency [4] 14800 nM
inactive and 18.6 µM (active): Potency [3]
inactive: Potency [1] | Potency [2] | Potency [5] | Potency [6] | Potency [7] | Potency [9] | Potency [10] | activity (max response) [11] -1.99% and -7.86% | Potency [12]

COC(=O)Nc1nc2ccc(S(=O)c3ccccc3)cc2[nH]1 (centres undefined)
inactive: Potency [1] | Potency [14] | Potency [6]
active: Potency [2] 16.6 µM and 841 nM | Potency [3] 14.8 µM and 668 nM | Potency [5] 7430 nM | Potency [12] 4.47 µM and 259 nM

CC12CC3CC(C)(C1)CC(N)(C3)C2
inactive: Potency [1] | Potency [2] | Potency [8] | Potency [9] | Potency [10] | activity (max response) [11] -3.68% | Potency [12]
active: Potency [3] 3.76 µM | Potency [4] 18700 nM

Cn1nnc2c(C(N)=O)ncn2c1=O
active: Potency [13] 18700 nM | Potency [8] 332 nM | Potency [10] 235 nM
inactive: Potency [1] | Potency [2] | Potency [3] | activity (max response) [11] -0.0469% and 5.28% | Potency [12]

CNc1nc(Nc2cnn([C@H]3CCN(C4COC4)C[C@@H]3F)c2Cl)ncc1C(F)(F)F
active: Potency [2] 1300 nM | Potency [3] 1.86 µM | Potency [14] 1660 nM | Potency [10] 2340 nM
inactive: Potency [1] | activity (max response) [11] -2.31% | Potency [12]

O=C1NS(=O)(=O)c2ccccc21
inactive: Potency [1] | Potency [2] | Potency [3] | activity (max response) [11] 0.607%

CCS(=O)(=O)c1ccc(OC)c(C(=O)OC)c1
inactive: Potency [1] | Potency [2] | Potency [3] | activity (max response) [11] 10.8%
